# Assay results: the supplement of paper PMC6555819
# Tests used:
# Assay in all cases: PBM binding z-score (relative to random genomic background probes); higher = stronger binding; sequences stand for … in GC…GCGATTGACAGCGTAGAATGAAGG
# [1] = system: FXR:RXRa (NR concentration 270 nM, RXRa partner concentration 90 nM)
# Method in brief: (§1)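 Ligand-free nuclear receptor dimers were bound for 1 h to custom Agilent 4×180K protein-binding microarrays. Detection used antibodies against each partner (one per run). Binding z-scores rest on regression-normalized fluorescence, with random background probes as the reference.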
# [2] = system: LXRa:RXRa (NR concentration 270 nM, RXRa partner concentration 90 nM)
# Method in brief: as §1
# [3] = system: LXRa homodimer (NR concentration 270 nM)
# Method in brief: as §1
# [4] = system: LXRb:RXRa (NR concentration 270 nM, RXRa partner concentration 90 nM)
# Method in brief: as §1
# [5] = system: LXRb homodimer (NR concentration 270 nM)
# Method in brief: as §1
# [6] = system: PPARa:RXRa (NR concentration 270 nM, RXRa partner concentration 90 nM)
# Method in brief: as §1
# [7] = system: PPARg:RXRa (NR concentration 180 nM, RXRa partner concentration 90 nM)
# Method in brief: as §1
# [8] = system: PPARg:RXRa 270nM:90nM, anti-RXR (NR concentration 270 nM, RXRa partner concentration 90 nM)
# Method in brief: as §1
# [9] = system: PPARg:RXRa 30nM:10nM, anti-RXR (NR concentration 30 nM, RXRa partner concentration 10 nM)
# Method in brief: as §1
# [10] = system: PPARg:RXRa 90nM:30nM, anti-RXR (NR concentration 90 nM, RXRa partner concentration 30 nM)
# Method in brief: as §1
# [11] = system: PPARg:RXRa DBDmut IVT, anti-RXR (DBD mutation: RXRa K156A/R161A, NR concentration 270 nM, RXRa partner concentration 90 nM)
# Method in brief: as §1
# [12] = system: PPARg:RXRa IVT, anti-PPARg (NR concentration 270 nM, RXRa partner concentration 90 nM)
# Method in brief: as §1
# [13] = system: PPARg DBDmut:RXRa IVT, anti-PPARg (DBD mutation: PPARg1 K132A/R137A, NR concentration 270 nM, RXRa partner concentration 90 nM)
# Method in brief: as §1
# [14] = system: PPARg DBDmut IVT, anti-PPARg (DBD mutation: PPARg1 K132A/R137A, NR concentration 270 nM)
# Method in brief: as §1
# [15] = system: PPARg homodimer (NR concentration 180 nM)
# Method in brief: as §1
# [16] = system: PXR:RXRa (NR concentration 270 nM, RXRa partner concentration 90 nM)
# Method in brief: as §1
# [17] = system: PXR homodimer (NR concentration 270 nM)
# Method in brief: as §1
# [18] = system: RARa:RXR (NR concentration 270 nM, RXRa partner concentration 90 nM)
# Method in brief: as §1
# [19] = system: RARa homodimer (NR concentration 270 nM)
# Method in brief: as §1
# [20] = system: RARb:RXRa (NR concentration 270 nM, RXRa partner concentration 90 nM)
# Method in brief: as §1
sequence,measurement,setting,value
GATACAGGGTCAGCTAGGGGCCAGAGTATGGAAA,PBM binding z-score,[1],5.14
same,PBM binding z-score,[2],2.64
same,PBM binding z-score,[3],-0.494
same,PBM binding z-score,[4],2.7
same,PBM binding z-score,[5],-0.084
same,PBM binding z-score,[6],4.79
same,PBM binding z-score,[7],3.88
same,PBM binding z-score,[8],3.46
same,PBM binding z-score,[9],0.617
same,PBM binding z-score,[10],1.94
same,PBM binding z-score,[11],1.75
same,PBM binding z-score,[12],2.41
same,PBM binding z-score,[13],-0.163
same,PBM binding z-score,[14],-0.667
same,PBM binding z-score,[15],3.15
same,PBM binding z-score,[16],2.94
same,PBM binding z-score,[17],-0.0214
same,PBM binding z-score,[18],4.97
same,PBM binding z-score,[19],0.262
same,PBM binding z-score,[20],4.22
ACTCGGAGGACAATGGTCAGAGCTACGCCAGTGA,PBM binding z-score,[1],-0.187
same,PBM binding z-score,[2],-0.512
same,PBM binding z-score,[3],-0.435
same,PBM binding z-score,[4],-0.708
same,PBM binding z-score,[5],-0.881
same,PBM binding z-score,[6],-0.704
same,PBM binding z-score,[7],0.723
same,PBM binding z-score,[8],0.466
same,PBM binding z-score,[9],-0.281
same,PBM binding z-score,[10],-0.00366
same,PBM binding z-score,[11],-0.21
same,PBM binding z-score,[12],-0.421
same,PBM binding z-score,[13],-1.67
same,PBM binding z-score,[14],-0.609
same,PBM binding z-score,[15],-0.576
same,PBM binding z-score,[16],-0.593
same,PBM binding z-score,[17],-0.561
same,PBM binding z-score,[18],-0.488
same,PBM binding z-score,[19],-0.119
same,PBM binding z-score,[20],1.23
AGAATGAGGTTATTCGTAGATCAGGGAAGAAAGT,PBM binding z-score,[1],2.59
same,PBM binding z-score,[2],2.61
same,PBM binding z-score,[3],0.0908
same,PBM binding z-score,[4],1.87
same,PBM binding z-score,[5],-0.0255
same,PBM binding z-score,[6],3.43
same,PBM binding z-score,[7],1.64
same,PBM binding z-score,[8],1.83
same,PBM binding z-score,[9],0.552
same,PBM binding z-score,[10],1.2
same,PBM binding z-score,[11],2.54
same,PBM binding z-score,[12],2.22
same,PBM binding z-score,[13],0.846
same,PBM binding z-score,[14],0.521
same,PBM binding z-score,[15],0.454
same,PBM binding z-score,[16],1.44
same,PBM binding z-score,[17],0.494
same,PBM binding z-score,[18],1.98
same,PBM binding z-score,[19],0.0936
same,PBM binding z-score,[20],1.36
CCTACTGGTCCATTCAGAGGTCATTGATCATATG,PBM binding z-score,[1],2.73
same,PBM binding z-score,[2],4.6
same,PBM binding z-score,[3],7.06
same,PBM binding z-score,[4],3.9
same,PBM binding z-score,[5],1.12
same,PBM binding z-score,[6],3.32
same,PBM binding z-score,[7],0.652
same,PBM binding z-score,[8],1.92
same,PBM binding z-score,[9],0.224
same,PBM binding z-score,[10],1.05
same,PBM binding z-score,[11],0.337
same,PBM binding z-score,[12],1.32
same,PBM binding z-score,[13],-0.102
same,PBM binding z-score,[14],0.307
same,PBM binding z-score,[15],3.17
same,PBM binding z-score,[16],4.52
same,PBM binding z-score,[17],4.29
same,PBM binding z-score,[18],4.42
same,PBM binding z-score,[19],1.99
same,PBM binding z-score,[20],2.89
TCTTGTAGATCAATAGACGTTAAGAAAGTGCGCT,PBM binding z-score,[1],0.594
same,PBM binding z-score,[2],0.28
same,PBM binding z-score,[3],-0.214
same,PBM binding z-score,[4],0.165
same,PBM binding z-score,[5],0.106
same,PBM binding z-score,[6],0.212
same,PBM binding z-score,[7],-0.0755
same,PBM binding z-score,[8],1.51
same,PBM binding z-score,[9],2.76
same,PBM binding z-score,[10],2.26
same,PBM binding z-score,[11],1.93
same,PBM binding z-score,[12],0.361
same,PBM binding z-score,[13],0.093
same,PBM binding z-score,[14],1.4
same,PBM binding z-score,[15],-0.0841
same,PBM binding z-score,[16],0.0599
same,PBM binding z-score,[17],-0.0185
same,PBM binding z-score,[18],0.0974
same,PBM binding z-score,[19],0.424
same,PBM binding z-score,[20],-0.173
GCATATAGGTAATACAAGGTGAAAGCCCGATTGT,PBM binding z-score,[1],1.68
same,PBM binding z-score,[2],1.95
same,PBM binding z-score,[3],0.224
same,PBM binding z-score,[4],0.494
same,PBM binding z-score,[5],-0.242
same,PBM binding z-score,[6],1.56
same,PBM binding z-score,[7],1.34
same,PBM binding z-score,[8],1.08
same,PBM binding z-score,[9],0.375
same,PBM binding z-score,[10],0.952
same,PBM binding z-score,[11],4.04
same,PBM binding z-score,[12],3.27
same,PBM binding z-score,[13],1.21
same,PBM binding z-score,[14],0.358
same,PBM binding z-score,[15],0.757
same,PBM binding z-score,[16],0.437
same,PBM binding z-score,[17],-0.12
same,PBM binding z-score,[18],0.973
same,PBM binding z-score,[19],0.0827
same,PBM binding z-score,[20],0.234
CGTCGAAGTTCAACTAAGGTAACGTAAAGCACGC,PBM binding z-score,[1],4.31
same,PBM binding z-score,[2],3.83
same,PBM binding z-score,[3],1.23
same,PBM binding z-score,[4],2.36
same,PBM binding z-score,[5],0.375
same,PBM binding z-score,[6],3.15
same,PBM binding z-score,[7],1.3
same,PBM binding z-score,[8],1.98
same,PBM binding z-score,[9],0.415
same,PBM binding z-score,[10],1.23
same,PBM binding z-score,[11],-0.101
same,PBM binding z-score,[12],0.723
same,PBM binding z-score,[13],0.00916
same,PBM binding z-score,[14],0.194
same,PBM binding z-score,[15],1.47
same,PBM binding z-score,[16],4.23
same,PBM binding z-score,[17],2.7
same,PBM binding z-score,[18],3.02
same,PBM binding z-score,[19],0.757
same,PBM binding z-score,[20],3.74
